The list is not random: actives were taken first. Their share in the collection is about 3.2%.
A549 viability = Nrf2 qHTS screen for inhibitors: counterscreen for cytotoxicity; hit rate 0.16% among 390,000; A549 ARE-Fluc cells, CellTiter-Fluor viability, 18-24 h; Potency, µM (top dose mostly 46 µM), for inactives: top-dose activity change, negative = cytotoxicity, actives largely listed as inhibitors; note: potency is the fitted concentration of half-maximal effect; % is set by controls: 0 for no effect and ±100 for the full control effect
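Cytotoxicity counterscreen: CellTiter-Fluor fluorescence was measured in A549 ARE_Fluc cells after 18-24 h of compound exposure in a concentration series. The subsequent BugLite luminescent read reports ARE-luciferase activity.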
Nrf2 block = Nrf2 qHTS screen for inhibitors | A549 ARE-Fluc reporter, luciferase luminescence, 18-24 h | Potency, µM (doses to about 46 µM), for the others: at the highest dose activity change, negative = inhibition, most hits filed as inhibitors | hit rate 2.1% among 360,000 | AID 504444, 2011; note: potency is the fitted concentration of half-maximal effect; % is set by controls: 0 for no effect and ±100 for the full control effect; nearly all actives have a fitted effect of over 60% in size
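Reporter: ARE-Fluc in A549. Exposure: 18-24 h, 37 °C, 5% CO2, 5% FBS OPTI-MEM. Readouts: fluorescent cytotoxicity (CellTiter-Fluor), then luminescent Nrf2 signal after BugLite.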
Nrf2 activator = qHTS of Nrf2 Activators | AREc32 ARE-luciferase reporter (MCF7-derived line), luminescence, 24 h | hit rate 0.31% among 410,000 | Potency, µM (top dose mostly 46.1 µM), inactives show at the highest dose activation, hits mostly activators; note: potency is the fitted concentration of half-maximal effect; % of control where 0% means no effect; nearly all actives have a fitted effect of over 65% in size
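Reporter line AREc32 (ARE-Fluc), seeded overnight in OPTI-MEM with 5% FBS; compound pin-transferred, 24 hr at 37 deg C, 5% CO2; luminescent read-out.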
p53 reactivation = qHTS assay for re-activators of p53 using a Luc reporter | AID 504706, 2011 | H1299 p53-A138V BP100-luciferase reporter, luminescence, 24 h | hit rate 0.063% among 320,000 | Potency, µM (titrated, usually from 92.2 µM), inactives show at the highest dose activity change, positive = activation, hits mostly activators; note: potency is the fitted concentration of half-maximal effect; % of control where 0% means no effect; nearly all actives have a fitted effect of over 45% in size
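p53-null H1299 cells stably carrying temperature-sensitive p53-A138V and a BP100-luciferase reporter were pinned with compounds (4-point, 1:5 series) and held 24 hrs at 37 deg C. Luminescence was read 10 min after detection reagent.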
IL2 activator = qHTS of IL-2 Activators; activation, % (series mostly up to about 46 µM); AID 652025, 2013; IL-2 activation reporter assay, cell-based qHTS; stimulated with anti-CD3/CD4/CD28 beads; in transgenic mouse T cells; hit rate 0.065% among 360,000; in the data active = activation above about 50%; inconclusive = mostly about 30% to 49%; note: 0% is about no effect
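Unstimulated transgenic mouse T cells; 60-min compound exposure; bead-based TCR/CD4/CD28 stimulation; 18 h culture, 37 degrees C; dual fluorescence (EGFP, DsRed) plate cytometry.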
BRCA1 expr up = qHTS Assay to Identify Small Molecule Activators of BRCA1 Expression; MCF7-BRCA1-FFLuc reporter, luminescence, 48 h; response scale: scaled: vehicle 0%, 10 µM genistein 100%; Potency, µM (top dose mostly 46.1 µM), inactives show top-dose activation, usual class: activators; hit rate 1.1% among 380,000; note: potency is the fitted concentration of half-maximal effect; nearly all actives have a fitted effect of over 80% in size
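MCF7 cells carrying a BRCA1-firefly luciferase reporter (2000 cells/well, phenol-red free MEM) were attached for 2 h at 37 °C, then given compounds for 48 h. Luminescence was read 15 min after luciferase reagent; activity normalized to genistein (10 microM) and DMSO.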
* = called active by the depositor; ? = inconclusive; / = no result given; [ ] = dose if it differs, or a comment. Unless noted, calls come from the whole dose curve; as a rule, active = well fitted curve in the direction sought with a large enough effect; inconclusive = small, poorly fitted or top-dose-only effect, or another doubt; inactive = no such curve, though single readings can be large; an effect the other way counts as inactive or inconclusive.

SMILES	A549 viability	Nrf2 block	Nrf2 activator	p53 reactivation	IL2 activator	BRCA1 expr up
COc1ccc(OC)c(-c2c3cc(O)c(=O)cc-3oc3cc(O)c(O)cc23)c1	21µM*	-54%	3%	1%	-6	-85%
COc1ccc(NC(=O)Nc2ccccc2SC)cc1	3%	?	2%	6%	2	?
COc1ccc(CNC(=O)CCc2cn(Cc3cc(C)ccc3C)c3ccccc23)cc1OC	-5%	23µM*	0%	/	/	/
O=c1cc(-c2ccc(O)c(O)c2)oc2cc(O[C@@H]3O[C@H](CO)[C@@H](O)[C@H](O)[C@H]3O)cc(O)c12	-12%	-5%	0%	?	-1	?
O=C(N/N=C/c1ccc(-n2ccnc2)cc1)c1cccs1	1%	?	0%	22%	-2	11µM*
COC(=O)c1ccc(NC(=O)Nc2ccc3c(c2)nc(C)n3C)cc1	2%	-9%	-1%	8%	2	?
CCCSc1nc(-c2ccccc2)cc(C(F)(F)F)c1C#N	10%	/	11µM*	-1%	-1	-53%
CCOc1ccc(N(CC)C(=O)c2cc3c(s2)-c2ccc(Cl)cc2SC3)cc1	?	16µM*	1%	/	/	/
COCCn1c(=S)[nH]c2cc(C(=O)N3CCN(C4CCCCC4)CC3)ccc2c1=O	/	/	0%	/	0	-2%
Cc1ccc(C(=O)Nc2cccc(C(=O)N3CCOCC3)c2)cc1	-5%	?	-1%	13%	0	27%[1.84 µM]
O=C(CCN1N=C(c2ccccc2)CCC1=O)NCCc1ccc(Cl)cc1	7%	/	0%	/	/	/
CCCNc1nc(C#N)nc(Nc2ccccc2)n1	-5%	6%	/	/	/	/
CCOc1ccc2nc(N3CCC(C(=O)N4CCN(c5ccccn5)CC4)CC3)sc2c1	-18%	16µM*	3%	-2%	-3	-14%
COc1ccc(Br)cc1CN(C)C(=O)CNC(=O)c1ccc2ccccc2c1	?	18µM*	0%	-12%	3	-29%
N/C(CS(=O)(=O)c1ccccc1)=N\OC(=O)c1ccc(F)cc1	0%	?	0%	?	-2	11µM*
COc1ccccc1CNC(=O)c1ccc2nc3[nH]c4ccccc4c3nc2c1	?	15µM*	26%	-42%	0	-80%
Cc1ccc(C(=O)Nc2cccc(S(=O)(=O)N3CCCCC3)c2)cc1S(=O)(=O)N1CCOCC1	-6%	7.3µM*	0%	/	1	-45%
Nc1ncc(Br)cc1S(=O)(=O)NCCC(=O)N1CCN(c2ncccn2)CC1	-16%	18µM*	0%	1%	1	-4%
COc1cncc(C#Cc2ccccn2)c1	/	/	0%	/	0	4.5µM*
CC12CCC(=O)C=C1CCC1C2C(O)CC2(C)C(c3csc(N)n3)CCC12 (centres undefined)	-3%	23µM*	7%	/	0	-65%
c1coc(CNc2nc(-c3cccs3)nc3ccccc23)c1	1%	?	/	/	/	/
Cc1ccc(OCCOc2ccc(Br)cc2)c([N+](=O)[O-])n1	14%	?	3%	?	-1	3.2µM*
Cc1ccc(NC(=O)c2ccc(F)cc2F)cc1	10%	?	4%	/	1	?
COc1ccc(CNC(=O)C2CCN(S(=O)(=O)c3cn(C)cn3)CC2)cc1	0%	/	0%	/	/	/
O=C(Nc1cc(Cl)cc(Cl)c1)c1ccc(F)c(S(=O)(=O)NC2CCCC2)c1	-23%	/	0%	/	/	/
SMILES	A549 viability	Nrf2 block	Nrf2 activator	p53 reactivation	IL2 activator	BRCA1 expr up
CCCCN1C(=O)/C(=C/C=C2\SCCN2C)SC1=S	?	?	2%	?	17	7.1µM*
NC(=S)NN=C1c2cc(OCCN3CCOCC3)ccc2-c2ccc(OCCN3CCOCC3)cc21	16µM*	16µM*	-2%	5%	-1	-89%
Cc1cc(C)n(-c2ccc(C(=O)N3CCN(S(=O)(=O)c4ccc(C(C)C)cc4)CC3)cc2)n1	-17%	23µM*	0%	3%	-1	-32%
CN1/C(=C\C=C(C#N)C#N)C(C)(C)c2ccccc21	10%	-17%	2%	0%	143*	-1%
C=CCn1c(SCC(=O)Nc2ccc(N3CCOCC3)cc2)nnc1-c1ccco1	-17%	-7%	1%	2%	0	1%
O=C(CCCN1C(=O)/C(=C/c2ccc3c(c2)OCO3)SC1=S)Nc1ccc(C(=O)O)cc1	3%	10µM*	-2%	6%	1	-90%
Nc1c(C(=O)Nc2ccc(Br)cc2)sc2nc(-c3ccco3)ccc12	?	13µM*	?	6%	0	-67%
O=C1CNC(=S)N1c1nc(-c2ccccc2)cs1	3%	-1%	-1%	10µM*	-1	-41%
CCOCCCNC(=O)/C(C#N)=C/c1ccc([N+](=O)[O-])o1	?	26µM*	?	-8%	-1	-10%
Cc1cccc(NC(=O)CN2C(=O)CC(c3ccccc3)Sc3ccccc32)c1 (centres undefined)	-15%	-68%	0%	/	/	-33%
O=C1C=C(N2CCCCC2)c2ccccc2C1=O	18µM*	9.2µM*	-3%	/	-1	-114%
O=C(NC1CCCCCC1)c1cc2c(Cl)nc3ccccc3c2s1	9%	7%	0%	/	/	15%
CCOC(=O)c1c(C)[nH]c(C)c1S(=O)(=O)N1CCCC(C(=O)N2CCN(c3ccccc3F)CC2)C1 (centres undefined)	1%	/	0%	/	/	/
COC1=C(Nc2ccc(O)cc2)C(=O)c2ccccc2C1=O	?	23µM*	0%	?	1	-86%
Cc1ccc(N2Cc3ccccc3C2=O)cc1	2%	?	3%	/	1	?
COc1ccccc1CNC(=O)c1cnc2c(-c3ccccc3)c(C)nn2c1C	-3%	-24%	-1%	/	/	/
C=CCn1c(SCC(=O)N2c3ccccc3Sc3ccccc32)nnc1-c1ccco1	-6%	0%	4%	-4%	-1	-5%
CCN1CCC(N(Cc2ccc3c(c2)OCO3)C(=O)Nc2cc(Cl)ccc2C(=O)OC)CC1	-11%	21%	-5%	/	/	/
Cc1cc(C(=O)COC(=O)c2ccc(NC(=O)CC#N)cc2)c(C)n1C1CC1	1%	15%	0%	21%	3	4.5µM*
COc1ccc(C(=O)Sc2ccc(Cl)cc2)cc1OC	?	21µM*	6%	?	0	-40%
Cc1ccc(-c2noc(-c3ccc(N4CCCCC4)c([N+](=O)[O-])c3)n2)cc1	0%	?	-2%	/	/	0%
CN1CCN(C(=O)/C=C/c2ccc3c(c2)OCO3)CC1	1%	2%	0%	22%	0	12%
Cc1oc(-c2cc(F)ccc2F)nc1CN1CCN(c2ncnc3ccccc23)CC1	-9%	26µM*	-1%	7%	-4	-22%

Bioassay records (PubChem)
